Hit rate of the full screen: of about 39,000 compounds, about 3,300 (8.5%) were called active. The entries come from a sample that favours actives as a whole.
system: HepG2; assay: cytotoxicity call (relative viability < 0.9); settings: 10 µM

| Compound | cytotoxicity call |
| --- | --- |
| Nc1nc(S)c2nc[nH]c2n1 | active |
| C[C@H](CO)N1C[C@H](C)[C@@H](CN(C)Cc2ccc3c(c2)OCCN3C)OCc2ccccc2-c2c(n(C)c3ccccc23)C1=O | inactive |
| COc1ccc(-c2cc(C(F)F)nn2-c2ccc(S(N)(=O)=O)cc2)cc1F | inactive |
| O=C(/C=C/c1ccc(O)c(O)c1)O[C@@H]1C[C@](OC(=O)/C=C/c2ccc(O)c(O)c2)(C(=O)O)C[C@@H](O)[C@H]1O | inactive |
| C[C@@H]1CN([C@@H](C)CO)C(=O)c2cc(NC(=O)Cc3ccccc3)ccc2O[C@@H](C)CCCCO[C@H]1CN(C)S(=O)(=O)c1cccs1 | inactive |
| CC(C)NC(=O)N(C)C[C@H]1Oc2ccc(NC(=O)Nc3ccc4c(c3)OCO4)cc2C(=O)N([C@H](C)CO)C[C@@H]1C | inactive |
| C[C@@H]1CN([C@@H](C)CO)C(=O)c2cc(NC(=O)Cc3ccccc3)ccc2O[C@@H](C)CCCCO[C@H]1CN(C)S(=O)(=O)c1ccc(Cl)cc1 | inactive |
| COc1ccc(NC(=O)N(C)C[C@@H]2OCCCC[C@H](C)Oc3ccc(NS(=O)(=O)c4ccc(Cl)cc4)cc3C(=O)N([C@@H](C)CO)C[C@@H]2C)cc1 | inactive |
| CC(C)(C)NC(=O)[C@@H]1CN(Cc2cccnc2)CCN1C[C@@H](O)C[C@@H](Cc1ccccc1)C(=O)N[C@H]1c2ccccc2C[C@H]1O | inactive |
| C[C@@H]1CN([C@@H](C)CO)C(=O)Cc2cc(NC(=O)Cc3ccccc3)ccc2O[C@H]1CN(C)C(=O)Nc1cccc2ccccc12 | inactive |
| C[C@@H]1CCCCO[C@H](CN(C)C(=O)NC2CCCCC2)[C@@H](C)CN([C@@H](C)CO)C(=O)c2cc(NC(=O)NC3CCCCC3)ccc2O1 | inactive |
| C[C@@H]1CN([C@H](C)CO)C(=O)c2cc(NC(=O)C3CCCCC3)ccc2O[C@H]1CN(C)Cc1ccc(C(F)(F)F)cc1 | inactive |
| COc1ccc(NC(=O)Nc2ccc3c(c2)C(=O)N([C@H](C)CO)C[C@@H](C)[C@H](CN(C)C(=O)Nc2ccc(C(F)(F)F)cc2)OCCCC[C@@H](C)O3)cc1 | inactive |
| C[C@@H]1CN([C@@H](C)CO)S(=O)(=O)c2ccc(-c3ccccc3F)cc2O[C@H]1CN(C)S(C)(=O)=O | inactive |
| NC(C(=O)O)C(O)c1ccc(O)c(O)c1 (stereo not drawn) | active |
| CC(C)NC(=O)N(C)C[C@@H]1Oc2c(NC(=O)C3CCOCC3)cccc2C(=O)N([C@@H](C)CO)C[C@@H]1C | inactive |
| C=CCOc1ccc(C(=O)C2=C(O)C(=O)N(CCCN3CCOCC3)[C@@]23C(=O)N(C)c2ccccc23)cc1C | inactive |
| COc1ccc(S(=O)(=O)Nc2cccc3c2O[C@@H](CN(C)S(=O)(=O)c2ccc(OC)cc2)[C@@H](C)CN([C@@H](C)CO)C3=O)cc1 | inactive |
| COc1ccc(NC(=O)N(C)C[C@H]2Oc3c(NS(=O)(=O)c4c(C)noc4C)cccc3C(=O)N([C@@H](C)CO)C[C@H]2C)cc1 | inactive |
| C[C@H](CO)N1C[C@H](C)[C@@H](CN(C)C(=O)Nc2ccc3c(c2)OCO3)OCc2ccccc2-c2c(n(C)c3ccccc23)C1=O | inactive |

| Compound | cytotoxicity call |
| --- | --- |
| C[C@H](CO)N1C[C@H](C)[C@@H](CN(C)S(=O)(=O)c2ccccc2)OCCCC[C@H](C)Oc2ccc(NC(=O)Nc3ccc(C(F)(F)F)cc3)cc2C1=O | inactive |
| COCCNC(=O)[C@H]1[C@H](CO)[C@H]2Cn3c(cccc3=O)[C@@H]1N2S(=O)(=O)c1ccccc1C | inactive |
| C[C@@H]1CN([C@@H](C)CO)C(=O)c2cc(NC(=O)Nc3ccccc3)ccc2O[C@@H](C)CCCCO[C@@H]1CN(C)S(=O)(=O)c1cccs1 | inactive |
| C[C@H](CO)N1C[C@H](C)[C@@H](CN(C)C(=O)Nc2cccc3ccccc23)OCCCC[C@H](C)Oc2ccc(NC(=O)CCCN(C)C)cc2C1=O | inactive |
| COc1ccc(S(=O)(=O)Nc2ccc3c(c2)CC(=O)N([C@H](C)CO)C[C@@H](C)[C@H](CN(C)S(=O)(=O)c2ccc(C)cc2)O3)cc1 | inactive |
| Cc1ccc(S(=O)(=O)N(C)C[C@H]2OCCCC[C@H](C)Oc3ccc(NC(=O)Nc4ccc(F)cc4)cc3C(=O)N([C@@H](C)CO)C[C@H]2C)cc1 | inactive |
| Cc1ccc(C(=O)CCNc2ccc3c(c2)oc2ccccc23)o1 | inactive |
| O=C1NC(=O)[C@@]2(CCOc3ccc(F)cc32)N1 | inactive |
| C[C@@H]1CN([C@@H](C)CO)C(=O)c2cc(NS(=O)(=O)c3ccc(Cl)cc3)ccc2O[C@@H](C)CCCCO[C@@H]1CN(C)Cc1ccccc1 | active |
| C[C@H](CO)N1C[C@H](C)[C@@H](CN(C)S(=O)(=O)c2cn(C)cn2)Oc2ccc(NS(=O)(=O)c3cn(C)cn3)cc2CC1=O | inactive |
| COc1cc(OC)c(C(=O)CCCN2CCCC2)c(OC)c1.Cl | inactive |
| Cc1cc(C(=O)Nc2cccc3c2O[C@H](CN(C)S(=O)(=O)c2ccc(Cl)cc2)[C@@H](C)CN([C@H](C)CO)C3=O)n(C)n1 | inactive |
| C[C@H]1CCCCO[C@H](CN(C)Cc2ccncc2)[C@@H](C)CN([C@@H](C)CO)C(=O)c2cc(NC(=O)Nc3ccc(C(F)(F)F)cc3)ccc2O1 | active |
| Cc1ccc(S(=O)(=O)N2CCO[C@@H]2CNC(=O)C(=O)NCc2ccccn2)cc1 | inactive |
| C[C@H]1CN([C@@H](C)CO)C(=O)c2cc(NC(=O)Nc3ccc(F)cc3)ccc2O[C@H]1CN(C)Cc1ccc(C(=O)Nc2ccccc2N)cc1 | inactive |
| C[C@H]1CCCCO[C@H](CN(C)S(=O)(=O)c2cn(C)cn2)[C@@H](C)CN([C@@H](C)CO)C(=O)c2cc(NC(=O)CCCN(C)C)ccc2O1 | inactive |
| C[C@H]1CN([C@@H](C)CO)C(=O)c2cccc(NC(=O)Nc3cccc4ccccc34)c2O[C@H]1CN(C)C(=O)Nc1ccc(C(F)(F)F)cc1 | active |
| CC(C)(C)c1ccc(C(=O)Nc2cccc(C(F)(F)F)c2)cc1 | inactive |
| C[C@@H]1CN([C@@H](C)CO)C(=O)c2cc(NC(=O)Nc3ccc(C(F)(F)F)cc3)ccc2O[C@@H](C)CCCCO[C@@H]1CN(C)Cc1ccccc1 | active |
| COc1ccc(NC(=O)Nc2ccc3c(c2)CC(=O)N([C@H](C)CO)C[C@H](C)[C@H](CN(C)Cc2ccc(C(F)(F)F)cc2)O3)cc1 | active |

| Compound | cytotoxicity call |
| --- | --- |
| C[C@H]1CN([C@@H](C)CO)C(=O)c2cccc(NC(=O)NC3CCCCC3)c2O[C@@H]1CN(C)C(=O)Nc1ccc(C(F)(F)F)cc1 | inactive |
| FC(F)(F)c1nc2ccccc2[nH]1 | inactive |
| CCOC(=O)N(C)C[C@@H]1OCc2cn(nn2)CCCC(=O)N([C@H](C)CO)C[C@@H]1C | inactive |
| COc1ccc(COCC23Oc4ccccc4[C@H]([C@H]2COC(=O)c2ccccc2)n2c(c4ccccc4c(-c4ccccc4)c2=O)N3C)cc1 | active |
| C[C@@H]1CN([C@@H](C)CO)C(=O)Cc2cc(NS(C)(=O)=O)ccc2O[C@H]1CN(C)C(=O)Nc1ccc(C(F)(F)F)cc1 | inactive |
| CC(C)(C)NCC(O)COc1cccc2c1CC(O)C(O)C2 (stereo not drawn) | inactive |
| CC(C)NC(=O)N(C)C[C@@H]1OCCCC[C@@H](C)Oc2ccc(NC(=O)C3CCCCC3)cc2C(=O)N([C@H](C)CO)C[C@@H]1C | inactive |
| C[C@@H]1CN([C@H](C)CO)S(=O)(=O)c2ccc(C#C[C@@H](C)O)cc2O[C@H]1CN(C)C(=O)c1ccncc1 | inactive |
| COc1ccc(S(=O)(=O)Nc2ccc3c(c2)C(=O)N([C@H](C)CO)C[C@@H](C)[C@H](CN(C)C(=O)C2CCCCC2)OCCCC[C@@H](C)O3)cc1 | inactive |
| C[C@H](CO)N1C[C@H](C)[C@H](CN(C)CC2CC2)OCCCC[C@H](C)Oc2ccc(NC(=O)Nc3cccc4ccccc34)cc2C1=O | inactive |
| C[C@@H]1CN([C@@H](C)CO)C(=O)c2cc(NC(=O)Nc3ccccc3)ccc2O[C@@H]1CN(C)Cc1ccc(Oc2ccccc2)cc1 | active |
| Cc1ccc(S(=O)(=O)Nc2ccc3c(c2)C(=O)N([C@@H](C)CO)C[C@H](C)[C@@H](CN(C)Cc2ccc(Cl)c(Cl)c2)O3)cc1 | inactive |
| C[C@H](CO)N1C[C@H](C)[C@@H](CN(C)C(=O)Nc2ccc(C(F)(F)F)cc2)OCCCC[C@H](C)Oc2ccc(NC(=O)NC3CCCCC3)cc2C1=O | inactive |
| C[C@H](CO)N1C[C@H](C)[C@@H](CN(C)C(=O)NC2CCCCC2)OCCCC[C@H](C)Oc2ccc(NC(=O)Nc3ccccc3)cc2C1=O | inactive |
| C[C@@H]1CN([C@H](C)CO)C(=O)c2cccc(NC(=O)Nc3ccc(F)cc3)c2O[C@@H]1CN(C)Cc1ccc(C(=O)Nc2ccccc2N)cc1 | inactive |
| Cc1ccc(S(=O)(=O)N(C)C[C@@H]2Oc3ccc(NC(=O)CCN4CCOCC4)cc3C(=O)N([C@H](C)CO)C[C@@H]2C)cc1 | inactive |
| C[C@H]1CN([C@@H](C)CO)C(=O)c2cccc(NC(=O)c3ccc(-c4nccs4)cc3)c2O[C@@H]1CN(C)S(=O)(=O)c1cn(C)cn1 | inactive |
| COCCOC(=O)N1C(=O)[C@@]2(c3cc(C#Cc4ccc(OC)cc4)ccc31)[C@H](c1ccc(OCCO)cc1)N1[C@H](c3ccccc3)[C@H](c3ccccc3)OC(=O)[C@H]1[C@@H]2C(=O)NC[C@H](O)c1ccccc1 | inactive |

Source: the antibiotic and cytotoxicity screens of Wong et al. (2023)
